Screening data: PubChem BioAssay, National Center for Advancing Translational Sciences (NCATS)
Pf Dd2 growth = inhibitors of Plasmodium falciparum Dd2 growth; P. falciparum Dd2 growth, SYBR Green, 72 h; Potency, µM (doses to about 28.9 µM), for inactives: top-dose activity, negative = inhibition, actives largely listed as inhibitors; 120,000 compounds, 4.3% hits; active means well fitted inhibition curve with a large enough effect;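 further: plate controls were DMSO vehicle for no effect and reference drug for full effect; nearly all actives have a fitted effect of over 65% in size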
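Readout: SYBR Green fluorescence, 485 nm excitation, 535 nm emission, after ~16 h lysis at 37C. Before that, Dd2-infected red cells (2.5% hematocrit) grew 72 h with compound, 29 uM top final concentration.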
The depositor's hits bear a star; [ ] = remark or other dose. Many of the other results were omitted from the sample, so hits are more common in it than they were. Potency means the concentration at half of the fitted maximal effect.

For O=C(NC1C[C@H]2CC[C@@H](C1)N2C(=O)Cc1ccsc1)c1ccc(F)cc1 (stereo not given in full) the results were Pf Dd2 growth -24%.
COc1ccc(NC(=O)c2c(NCc3cccc(OC)c3)sc3c2CCCC3)cc1 was read as Pf Dd2 growth 10µM*.
`O=C(CCn1cncn1)N1CCOC(CC(c2ccccc2)c2ccccc2)C1` (stereo not given) gave Pf Dd2 growth -9%.
`Cn1cc(Cl)cc1C(=O)N1CCC2(CCCN(C3CCCC3)C2=O)C1` (stereo not given) gave Pf Dd2 growth -25%.
Cc1ncc2c(c1CNC(=O)COc1ccc(F)cc1)CCNC2 was read as Pf Dd2 growth 6%.
Screening O=C1CC(c2ccccc2)N(C(=O)C2CC2)CCCN(C(=O)c2n[nH]c3ccccc23)CCN1 (stereo not given) returned Pf Dd2 growth -4%.
O=C(NCc1ccccc1)O[C@H]1COCCN(c2nc3ccccc3o2)C1 was read as Pf Dd2 growth -13%[44.1 µM].
COc1ccc2nc3n(c2c1)[C@@H](CNCc1ccc(C(=O)O)cc1)COC3 was read as Pf Dd2 growth 13%[44.1 µM].
Cc1cnc(C(=O)N2CCCN(S(=O)(=O)c3ccccc3)CCC(=O)NCC2)cn1 was read as Pf Dd2 growth 19%.
For Cc1cc(C(F)(F)F)nc(CCNc2cc(C3CC(N)C3)nc(N)n2)n1 (stereo not given) the results were Pf Dd2 growth -21%.
For Cc1cccc(C(=O)N2CCCCCCNC(=O)[C@@H]3C[C@@H](c4nc(-c5cccnc5)no4)C[C@@H]32)c1 the results were Pf Dd2 growth -7%.
For C[S+](=O)([O-])Nc1cccc(Nc2cnc3ccc(-c4cccc(CO)c4)nn23)c1 the results were Pf Dd2 growth -2%[44.1 µM].
For COC1CCC12CCN(C(=O)NC(C)(C)C)CC2 (stereo not given) the results were Pf Dd2 growth 7%.
For CC(C)c1noc([C@H]2C[C@@H]3C(=O)NCCCCCCN(C(=O)Cc4ccccc4)[C@@H]3C2)n1 the results were Pf Dd2 growth inactive.
For CCc1nc2c(c(-c3ccc(Cl)cc3)n1)CCN([S+](=O)([O-])c1c(C)noc1C)CC2 the results were Pf Dd2 growth -12%.
`Cc1ccc(C(=O)N[C@H]2CO[C@H]3[C@@H]2OC[C@H]3OC(=O)Nc2ccccc2)cc1` gave Pf Dd2 growth -4%[44.1 µM].
For Cc1ccccc1-c1nccc2c(=O)cc(-c3ccncc3)oc12 the results were Pf Dd2 growth -19%[44.1 µM].
Screening CC1=C[C@@H](CN2CCC(C(N)=O)CC2)[C@H](C(C)C)C[C@H]1Cc1nnc(C(C)(C)C)o1 returned Pf Dd2 growth inactive.
Screening CCC(CC)n1c(=O)n(CCCc2cccnc2)c2cc(C(=O)O)cnc21 returned Pf Dd2 growth -9%.
CS(=O)(=O)N1CC[C@@H]2C(=O)NCCCCCCN(Cc3ccncc3)[C@@H]2C1 was read as Pf Dd2 growth -6%.
`COc1cccc(/C=C/c2nc3ccccc3c(=O)n2-c2ccc(C)c(C)c2)c1OC` gave Pf Dd2 growth 11%.
Screening Cc1cc(C)cc(NC(=O)c2cc(S(=O)(=O)N3CCCCC3)c[nH]2)c1 returned Pf Dd2 growth 28%.
O=C(c1ccc(F)cc1F)N1CCC(n2cnnc2C2CC2)CC1 was read as Pf Dd2 growth 12%.
For Cc1ccc(C(=O)c2cn(Cc3ccccc3)c3ccccc3c2=O)cc1 the results were Pf Dd2 growth inactive.
Screening COc1cc(-c2noc(-c3ncn4c3COC(c3ccc(F)cc3)C4)n2)cc(OC)c1OC (stereo not given) returned Pf Dd2 growth 11µM*.
Cc1ccc(Cn2c(C3CCN(C(=O)Cc4cccc(F)c4)CC3)n[nH]c2=O)cc1 was read as Pf Dd2 growth inactive.
`O=C(c1ccc(F)cc1)N1CCC2(CC1)NC(=O)N(c1ccccc1Cl)N2` gave Pf Dd2 growth inactive.
O=C1CCN(S(=O)(=O)c2ccccc2)CCCNCCN1 was read as Pf Dd2 growth 1%.
`CCCC1=Nc2cc(C(=O)NC3CCCCC3)ccc2Sc2ccc(C)cc21` gave Pf Dd2 growth 10µM*.
For COCC1(C(=O)N2CCN(c3cc(C4CC4)ncn3)CC(O)C2)CC1 (stereo not given) the results were Pf Dd2 growth 8%.
`COc1ccc(Nc2ccc3nnc(-c4ccc(C)cn4)n3n2)cc1` gave Pf Dd2 growth -11%[44.1 µM].
Screening COc1ccc(C(=O)N2CCC3(CC2)NC(=O)N(c2ccccc2Cl)N3)cc1 returned Pf Dd2 growth -2%.
Screening CC1CCCN(C(=O)c2cc3c(Cl)nc4ccccc4c3s2)C1 (stereo not given) returned Pf Dd2 growth -2%.
C[S+](=O)([O-])CCn1ncc2cc(OCc3cccc(-c4ccccc4O)c3)ccc21 was read as Pf Dd2 growth 7.9µM*.
For CCC(=O)Nc1ccccc1-c1nc2ccccc2n(C(CC)C(=O)Nc2cccc(Cl)c2)c1=O (stereo not given) the results were Pf Dd2 growth inactive.
C[C@@H](NCc1cccc(Cl)c1)c1onc(-c2ccc(F)cc2)c1C(=O)O was read as Pf Dd2 growth -5%[44.1 µM].
For COc1ccccc1NC(=O)C1=C(C)Nc2ncnn2C1c1ccccc1C(=O)O (stereo not given) the results were Pf Dd2 growth 1.3µM*.
`Cc1ccccc1-c1ccc2n(c1=O)C[C@H]1C[C@@H]2CN(C(=O)Nc2ccccc2)C1` gave Pf Dd2 growth -4%[44.1 µM].
Screening Cc1cc(Nc2cccc(C(F)(F)F)c2)nc2ccc(NC(=O)c3cncc(Br)c3)cc12 returned Pf Dd2 growth 0.18µM*.
For CCOc1ccc(Br)cc1S(=O)(=O)Nc1cccc(-c2ccc(OC)nn2)c1 the results were Pf Dd2 growth 5%.
For COc1ccc(C2(C(=O)N3CCOCC3)CCOCC2)cc1 the results were Pf Dd2 growth 7%.
For CCOc1ccc(C2C=C(c3cccc(OC)c3)Nc3nnnn32)cc1 (stereo not given) the results were Pf Dd2 growth inactive.
Screening CCN(Cc1ccncc1)C(=O)CC(c1ccccc1)c1ccc2c(c1)OCO2 (stereo not given) returned Pf Dd2 growth inactive.
Screening CCC1Oc2ccc(NC(=O)CC(C)(C)C)cc2CN(Cc2ccc(F)cc2)C1=O (stereo not given) returned Pf Dd2 growth inactive.
`CCOc1ccccc1CNC(=O)c1cccc2c1CCN2C(=O)CC` gave Pf Dd2 growth 10µM*.
Screening O=C(c1ccncc1)N1CC[C@H](c2nnc(-c3ccccc3)o2)C1 returned Pf Dd2 growth 2%[44.1 µM].
`CSc1ccc(CCNC(=O)c2ccc3c(c2)c(C)c(C)n3Cc2ccc(F)cc2)cc1` gave Pf Dd2 growth 9%.
Screening NC(Cc1ccccc1)C(=O)N1CCC2(CC1)CN(C(=O)c1ccc(Cl)cc1)CCO2 (stereo not given) returned Pf Dd2 growth 0.63µM*.
`COc1ncccc1-c1nccc2c(=O)cc(-c3cccnc3)oc12` gave Pf Dd2 growth -8%[44.1 µM].
Screening Cc1cc(C)cc(NC(=O)CCCn2c3ccccc3c(=O)c3ccccc32)c1 returned Pf Dd2 growth 10µM*.
Screening CC(C)CCN1CCC(N2CCN(S(=O)(=O)c3cc(F)cc(F)c3)CC2)C1=O (stereo not given) returned Pf Dd2 growth -3%.
Screening Cc1ccccc1-c1nc(-c2c(C)noc2C)cc2cc(CO)oc12 returned Pf Dd2 growth -30%[44.1 µM].
`CN(C)C[C@@H]1CN(c2ncccn2)C[C@H]1NC(=O)c1c(F)cccc1F` gave Pf Dd2 growth 0%.
CCCCS(=O)(=O)N1CCc2nn(CCOC)c(=O)n2CC1 was read as Pf Dd2 growth 5%.
Cc1ccc(C(=O)N2CCC3(CC(C(C)C)=NO3)C2)cc1 (stereo not given) was read as Pf Dd2 growth 21%[44.1 µM].
